According to the supplement of paper PMC6555819:

Key:
Assay in all cases: PBM binding z-score (relative to random genomic background probes); higher = stronger binding; sequences stand for … in GC…GCGATTGACAGCGTAGAATGAAGG
[1] = test system: FXR:RXRa (NR concentration 270 nM, RXRa partner concentration 90 nM)
Outline: (§1)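 Probes were double-stranded and carried 34-nt variable regions with direct-repeat seeds, single-nucleotide variants, half-site ablations and random human genomic background sequences, printed on custom Agilent 4×180K protein-binding microarrays. Arrays were incubated 1 h with ligand-free nuclear receptor dimers in PBS pH 7.4, 2% milk, 0.02% Triton X-100, 1 mM DTT, 0.2 mg/mL BSA and 0.4 mg/ml salmon testes DNA. Antibodies against each partner (one per run) detected binding, and scanned fluorescence was regression-normalized. Binding z-scores use the random background probes as reference.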

[2] = test system: LXRa:RXRa (NR concentration 270 nM, RXRa partner concentration 90 nM)
Outline: as §1

[3] = test system: LXRa homodimer (NR concentration 270 nM)
Outline: as §1

[4] = test system: LXRb:RXRa (NR concentration 270 nM, RXRa partner concentration 90 nM)
Outline: as §1

[5] = test system: LXRb homodimer (NR concentration 270 nM)
Outline: as §1

[6] = test system: PPARa:RXRa (NR concentration 270 nM, RXRa partner concentration 90 nM)
Outline: as §1

[7] = test system: PPARg:RXRa (NR concentration 180 nM, RXRa partner concentration 90 nM)
Outline: as §1

[8] = test system: PPARg:RXRa 270nM:90nM, anti-RXR (NR concentration 270 nM, RXRa partner concentration 90 nM)
Outline: as §1

[9] = test system: PPARg:RXRa 30nM:10nM, anti-RXR (NR concentration 30 nM, RXRa partner concentration 10 nM)
Outline: as §1

[10] = test system: PPARg:RXRa 90nM:30nM, anti-RXR (NR concentration 90 nM, RXRa partner concentration 30 nM)
Outline: as §1

Sequence | PBM binding z-score [1] | PBM binding z-score [2] | PBM binding z-score [3] | PBM binding z-score [4] | PBM binding z-score [5] | PBM binding z-score [6] | PBM binding z-score [7] | PBM binding z-score [8] | PBM binding z-score [9] | PBM binding z-score [10]
CGTCCAAGGTCAGCGAGGTCAGTGAATGCCGAGT | 6.31 | 5.26 | 1.83 | 4.28 | 0.00119 | 5 | 3.79 | 4.78 | 0.896 | 3.3
AATATTAGTTGACTTAGGGCAACCGATACGACGC | 0.123 | 0.163 | 0.741 | 0.405 | 0.26 | 0.162 | 1.09 | 0.355 | 0.448 | 0.286
AGAATGAGGTTATCAAAGATCAGGGAAACGCTTG | 1.6 | 5.08 | -0.032 | 2.44 | -0.277 | 3.13 | 1.78 | 1.69 | 0.863 | 1.53
CCGACTGGGGCATAAGGTGACCATAAGCCAGCCC | -0.111 | -0.426 | -0.561 | -0.432 | -1.62 | 1.3 | 2.04 | 2.92 | 0.757 | 2.38
AGAATGAGGTTAAGATCGGGGAAACAGAATACAT | 2.13 | 4.69 | -0.244 | 2.3 | 0.08 | 3.65 | 2.06 | 2.53 | 0.954 | 1.75
CGGACGAGGGCATGAGTTGATAGCAAATGCCGAT | 0.265 | 0.0809 | -0.262 | -0.154 | -0.96 | 1.01 | 0.992 | 0.682 | -0.202 | 0.196
CGAACTAGATCAGAACAGGACAGTGAAGGATGAT | -0.267 | -0.369 | -0.16 | -0.794 | -0.0768 | -0.51 | 0.886 | -0.506 | 0.112 | -0.125
CCGACTGGGGCAGGAAGGTTACCATACCATCCGG | -0.0935 | -0.228 | -0.392 | -0.202 | -0.995 | 0.76 | 0.782 | 0.189 | -0.465 | -0.0165
TCTTGTAGATCAAGCAGGATAAGAAAGCCTGAGT | -0.0578 | -0.0477 | -0.267 | -0.411 | -0.605 | 0.163 | -0.0969 | 0.937 | 2.58 | 1.76
GCATAAAGGTAATACAAGGTGAAAGTCCGATTGT | 0.963 | 4.21 | 0.396 | 1.65 | -0.394 | 2.06 | 0.943 | 1.72 | 0.61 | 0.948
TCTGCTAGGTCAGTTGGTCAGCTGACGAGCTGCC | 0.985 | 0.585 | -0.512 | 0.147 | 0.278 | 1.34 | 0.32 | 1.68 | 1.08 | 0.992
GCTGCTAGGTCAACTGTTGGTCAGCTAAAGCTCG | 3.97 | 2.97 | 0.182 | 2.03 | 0.134 | 3.61 | 2.63 | 3.07 | 0.511 | 2.23
AGTCAAAGTTCATCTATGTAACGTAAGATATGCT | 6.5 | 5.79 | 5.16 | 3.59 | 1.69 | 4.44 | 6.21 | 5.9 | 3.03 | 5.29
TCTCGTAGATCAACAGGAGGTTAAGAAAGATCGA | 0.345 | 1.09 | -0.171 | 1 | -0.667 | 1.13 | -0.29 | 1.7 | 2.94 | 2.36
CCTGCTAGGTCAATGGTAAGCTAAAGCAGCTCGC | 2.96 | 2.11 | -0.107 | 1.19 | -0.205 | 2.84 | 2.52 | 2.98 | 0.395 | 2.09
GCTATCAGTTGAAAGGGCAACCGAATGATTCTCG | 0.0237 | 0.591 | 0.000257 | 0.46 | -0.626 | 1.99 | 1.65 | 2.77 | 1.35 | 2.69
AGAATGAGGTTAATATCAGGGAAACAGAATACAT | 1.64 | 3.39 | 0.149 | 2.17 | 0.272 | 2.98 | 2.46 | 2.14 | 0.981 | 1.48
TCTGCTAGGTCAACGATGTTCAGCTAATCTGCTA | 3 | 2.22 | -0.237 | 1.39 | -0.31 | 3.1 | 2.54 | 3.01 | 2.01 | 2.42
GCTAGTTGGTAAGTAAAAGGTCACACACCGGTCG | 2.63 | 4.22 | 4.45 | 3.94 | 0.812 | 4.58 | 4.49 | 6.32 | 4.94 | 6.92
TGTCAAAGTTAAAAGGTAACGTAAGTATCCACAC | 0.429 | 0.482 | -0.245 | 0.823 | -0.178 | 2.09 | 2.26 | 3.15 | 1.03 | 2.13
ACAGACAGGTGAGTGAAGGTAAATCAGCTGGACG | 0.263 | -0.325 | -0.654 | -0.138 | -0.427 | -0.1 | 0.739 | -0.481 | -0.0948 | -0.384
CCTTCCGGGTCACTCCAGGTTATAGCATCGGAGT | 4.29 | 7.37 | 1.67 | 5.1 | 0.22 | 4.38 | 4.22 | 4.36 | 1.22 | 3.15
TCATATAGGTAATACAGGTGGAAGTCGGCATCTA | 1.45 | 1.49 | 0.307 | 0.555 | 0.553 | 1.31 | 1.07 | 2.33 | 3.98 | 3.14
CGAACTAGGTCAGAACAGCACAGTGAAGGATGAT | 0.904 | 0.613 | -0.229 | 0.425 | -0.2 | 3.25 | 5.34 | 4.59 | 1.73 | 3.54

Sequence | PBM binding z-score [1] | PBM binding z-score [2] | PBM binding z-score [3] | PBM binding z-score [4] | PBM binding z-score [5] | PBM binding z-score [6] | PBM binding z-score [7] | PBM binding z-score [8] | PBM binding z-score [9] | PBM binding z-score [10]
GCATATAGATAATACAAGGTGAAAGTCCGATTGT | 0.079 | 0.0374 | 0.245 | 0.117 | -0.118 | 0.578 | 1.21 | 0.513 | 0.278 | 0.522
AGAATAAGGTTATACGTAGATCAGGGAAGAAAGT | 1.99 | 1.9 | 0.223 | 1.56 | 0.0959 | 2.65 | 1.67 | 1.3 | 0.895 | 1.04
GCTGCGAGGTCAGGTTGGTCAGCTAACGGGTACG | 5.45 | 3.46 | 0.305 | 2.93 | 0.482 | 4.38 | 2.49 | 2.99 | 0.517 | 1.75
AGAATGAGGTTATACGTAGAACAGGGAAGAAAGT | 2.01 | 1.58 | -0.14 | 1.56 | 0.0441 | 3.07 | 2.2 | 1.83 | 1.07 | 1.68
CAAACTAGGTCTCGAAAGGTCAAAGTCGAATGAC | 4.95 | 5.78 | 5.59 | 5.49 | 1.63 | 5.51 | 5.33 | 5.32 | 2.94 | 4.72
CCTCACGGGTCACTGACAGGTTATAGCATTTGGA | 4.72 | 3.72 | 0.511 | 3.24 | -0.196 | 4.66 | 3.37 | 3.34 | 0.625 | 1.85
CGAACGAGGGCATGAGTTGGTAGCAAATGCCGAT | 0.159 | 0.0461 | -0.707 | -0.2 | -1.32 | 1.06 | 0.849 | 0.827 | 0.00769 | 0.471
ACAAGTTGGTCAGCTGAGGTCACACACAATTCGG | 3.12 | 3.24 | 2.34 | 3.77 | 0.506 | 3.78 | 2.28 | 2.38 | 0.435 | 1.74
GCTGCTAGGTCAGCTGATGGTCAGCTAAAGCTCG | 1.21 | 0.513 | -0.477 | 0.0658 | -1.13 | 1.58 | 0.146 | 1.01 | -0.292 | 0.544
CGTCCTAGGTCAGCAGGTCAGTGAAAGCGACGTG | 2.92 | 2.04 | 0.0283 | 1.6 | -0.603 | 3.23 | 2.32 | 3.21 | 0.151 | 1.87
TCTATTAGTTGAAAGGCAACCGACGAGTCCGTTT | 0.518 | 0.929 | 0.254 | 0.901 | 0.728 | 1.12 | 0.475 | 2.96 | 4.06 | 3.42
ATCGAAAGGACGAGGTGAGTATAGAGAAAGGGAA | 0.588 | 0.168 | -0.177 | -0.191 | -0.00522 | 0.0333 | 0.589 | -0.152 | 0.508 | 0.313
TCTATTAGTTGAAGGGCAACCGCCGAGTCCGTTT | 0.913 | 0.871 | 0.578 | 0.586 | 0.231 | 0.935 | -0.454 | 2.19 | 3.81 | 2.91
CCTAACGGGTCAAGGTTATAGCACGGGTGGTACG | 4.72 | 3.16 | 0.175 | 2.46 | 0.225 | 4.48 | 3.41 | 3.67 | 1.21 | 2.39
CCTCAGAGGACAGAAGGTCAGAGCTGTCCGCTTT | 1.31 | 1.63 | -0.13 | 1.24 | -0.707 | 2.19 | 0.358 | 0.634 | -0.132 | 0.513
TCTGCTAGGTGAGTTGGTCAGCTAACGAGCTGCC | -0.433 | -0.56 | -0.902 | -0.937 | -0.888 | -0.304 | -0.825 | 0.406 | 0.873 | 0.748
CCTTACGGGTCAGTCCAGGTTATAGCATCGGAGT | 3.69 | 3.88 | 0.251 | 1.74 | -0.12 | 2.85 | 1.11 | 1.64 | 0.319 | 0.821
ACCGAAAGGTCGAAGGTGAGTATACCCACCCGAA | 4.73 | 3.55 | -0.00494 | 2.87 | 0.185 | 4.8 | 4.39 | 4.89 | 1.89 | 3.85
AGACCGAGGGCACGCTGAGTTGATAGCAGAGTAG | 0.748 | 0.67 | -0.437 | 0.0788 | -0.999 | 1.56 | 0.962 | 0.775 | -0.337 | 0.0427
CTTCAAAGTTCAACTAAGGTAACGTAAAGCACGC | 7.28 | 6.39 | 5.24 | 4.06 | 2.56 | 5.12 | 3.32 | 4.03 | 1.49 | 3.06
CTCGAAAGGTCGGTTCAGGTGAGTATACGGATAA | 2.48 | 1.92 | 0.307 | 1.74 | 0.00585 | 2.86 | 0.546 | 1.36 | 0.0497 | 0.769
GTACCAAGGTGAAAAGGTCGTTGATGAGTAGGCG | 2.32 | 1.94 | 0.42 | 1.99 | -0.22 | 3.63 | 2.62 | 3.36 | 1.38 | 2.94
CAAACTCGGTCAAAGGTCAAAGTCGAGCCAACCA | 7.73 | 6.98 | 6.36 | 6.72 | 3.13 | 7.67 | 12.9 | 10.9 | 11.8 | 12.5
TCTTTTAGATCAGCAGGTTAAGAAAGCTGGCCAA | 0.304 | 0.549 | -0.247 | 0.44 | 0.139 | 0.889 | -0.5 | 1.65 | 3.33 | 2.36
